Hits are enriched below; roughly 1.6% of the tested compounds scored in any of these assays.
HTR2A ag: mouse Htr2a agonists via beta-arrestin recruitment, primary screen, cell-based, luminescence; activation, % at 7.6 µM; AID 624169, 2012; 5-hydroxytryptamine receptor 2A (Mus musculus), P35363; 360,000 tested, 0.66% active; CHO-K1 mHTR2A beta-arrestin complementation; percent of 30 µM serotonin response;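 active = activation above a run cutoff, the mean activation of all tested compounds plus 3 SD, cut at about 14% in these data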
OPRM1-OPRD1 ag: agonists of OPRM1-OPRD1 heterodimerization, primary screen, cell-based, luminescence. Mu-type opioid receptor (Homo sapiens) + Delta-type opioid receptor (Homo sapiens), …. cells. activation, % at 9.3 µM. 340,000 tested, 0.3% active. AID 504326, 2011; in the data active = activation above about 18%
HTR5A inv ag: HTR5A inverse agonists in luminescence cell assay, primary screen, counter-screen for OPRM1-OPRD1 heterodimer inverse agonist project, full-deck HTS; 5-hydroxytryptamine receptor 5A (Homo sapiens), P47898; HTR5A cell line, inverse agonism; inhibition, % at 9.3 µM; 340,000 tested, 0.083% active; AID 504634, 2011; in the data active = inhibition mostly above about 23%, no sharp cut-off; inactive = mostly below about 18%
Target sequence (P47898 whole entry, looked up): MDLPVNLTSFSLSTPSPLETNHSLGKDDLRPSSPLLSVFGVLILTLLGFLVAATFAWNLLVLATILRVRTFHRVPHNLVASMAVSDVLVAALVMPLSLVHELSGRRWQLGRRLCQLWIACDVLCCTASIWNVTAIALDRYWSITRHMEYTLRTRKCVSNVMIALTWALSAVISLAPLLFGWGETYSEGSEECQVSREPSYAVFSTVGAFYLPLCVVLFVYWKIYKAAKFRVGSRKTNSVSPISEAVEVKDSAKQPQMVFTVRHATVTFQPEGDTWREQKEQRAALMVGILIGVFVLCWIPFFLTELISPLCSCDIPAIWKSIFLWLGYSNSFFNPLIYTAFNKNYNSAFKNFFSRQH
MOR-DOR inv ag: inverse agonists of MOR-DOR heterodimerization, primary screen, cell-based, luminescence. 340,000 tested, 0.21% active. AID 504357, 2011. cell-based MOR-DOR heterodimer luminescence, inverse agonism. inhibition, % at 9.3 µM; in the data active = inhibition above about 22%, passing the limit was not always enough
HTR5A ag: HTR5A agonists in luminescence cell assay, primary screen, counter-screen for OPRM1-OPRD1 heterodimer agonist project, full-deck HTS. 5-hydroxytryptamine receptor 5A (Homo sapiens), P47898. cell-based. activation, % at 9.3 µM. 340,000 tested, 0.61% active; in the data active = activation mostly above about 9.5%, no sharp cut-off; inactive = mostly below about 7.6%
MOR ag counter: OPRM1 agonists via beta-arrestin recruitment, confirmation, counter-screen for mouse HTR2A agonist project, cell-based, luminescence, single concentration; shares compounds with HTR2A ag; U2OS OPRM1 beta-arrestin PathHunter; DMSO 0%, DAMGO 9.3 µM 100%; activation, % at 9.3 µM; 2,300 tested, 5.3% active;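 active = mean activation above the mean of DMSO-only wells plus 3 SD, cut at about 0.5% in these data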
HTR2A ag conf: mouse HTR2A agonists, beta-arrestin recruitment, confirmation, cell-based, luminescence, CHO-K1 PathHunter, triplicate. shares compounds with HTR2A ag. DMSO 0%, 30 µM serotonin 100%. activation, % at 7.6 µM. 2,300 tested, 19% active. AID 624381, 2012;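 active = mean activation across triplicates above the hit threshold derived in the original primary screen, cut at about 15% in these data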
Of the large screens only hits and unclear results are named; the others gave an inactive call (follow-up assays come after a bar, where shown).

Cc1ccc(NC(=O)CSc2nc3ccc(Nc4nc(N5CCOCC5)nc(N5CCOCC5)n4)cc3s2)cc1	none
C[C@H](O)C#Cc1ccc2c(c1)O[C@@H](CN(C)Cc1ccc(-c3ccccc3)cc1)[C@H](C)CN([C@@H](C)CO)S2(=O)=O	none (no result: OPRM1-OPRD1 ag, HTR5A inv ag, MOR-DOR inv ag, HTR5A ag)
OC(COCc1cccs1)CN1CCN(c2ccccn2)CC1 (stereo not drawn)	HTR2A ag 20 | MOR ag counter inactive | HTR2A ag conf 80
OC(COCc1ccc(Cl)cc1)CN1CCN(c2ccccn2)CC1 (stereo not drawn)	HTR2A ag 18 | MOR ag counter inactive | HTR2A ag conf 99
Cc1cc(Cl)ccc1OC(C)C(=O)NC(C)C1CCCO1 (stereo not drawn)	HTR2A ag 15.8 | MOR ag counter inactive | HTR2A ag conf inactive
COc1cccc(-c2nc(CN3CCN(C(=O)c4ccco4)CC3)c(C)o2)c1OC	HTR2A ag 14.8 (no result: OPRM1-OPRD1 ag, HTR5A inv ag, MOR-DOR inv ag, HTR5A ag) | MOR ag counter inactive | HTR2A ag conf 42.9
O=C1CCC(C(=O)Nc2cccc(C(F)(F)F)c2)N1 (stereo not drawn)	none
CCOc1ccc(S(=O)(=O)NCCC(=O)NCc2ccc(OC)c(OC)c2)cc1	HTR2A ag 14.4 | MOR ag counter 1.5 | HTR2A ag conf inactive
Cc1ccc(S(=O)(=O)NC(CC(=O)N2CCOCC2)c2ccco2)cc1 (stereo not drawn)	HTR2A ag 43 | MOR ag counter inactive | HTR2A ag conf inactive
CCCCc1c(-c2cccc(Br)c2)ncn1CCc1ccccc1OC	none (no result: OPRM1-OPRD1 ag, HTR5A inv ag, MOR-DOR inv ag, HTR5A ag)
c1ccc2cc(CN3CCOCC3)ccc2c1	HTR2A ag 20 | MOR ag counter inactive | HTR2A ag conf inactive
Cc1nc(NC(=O)c2ccco2)sc1C(=O)O	HTR2A ag 18.6 | MOR ag counter inactive | HTR2A ag conf inactive
O=c1ccn([C@@H]2O[C@H](CNCc3cccc4c3sc3ccccc34)[C@@H](O)[C@H]2O)c(=O)[nH]1	none (no result: OPRM1-OPRD1 ag, HTR5A inv ag, MOR-DOR inv ag, HTR5A ag)
Brc1ccc2nc(-c3ccco3)c(CC3CCCCC3)n2c1	none (no result: OPRM1-OPRD1 ag, HTR5A inv ag, MOR-DOR inv ag, HTR5A ag)
CCOc1ccc(NC(=O)c2[nH]c(C)c(C(C)=O)c2C)cc1	none
CN(C)C(=O)c1nc2ccccc2s1	none
CSc1ccc(CCNC(=O)CCc2nnc3ccc(N4CCCCC4)nn23)cc1	HTR2A ag 20 | MOR ag counter 0.7 | HTR2A ag conf inactive
CC(C)(C)Nc1nc2nonc2nc1NC(C)(C)C	HTR2A ag 35.5 | MOR ag counter inactive | HTR2A ag conf 20.0
Cc1ccccc1/C=N/NC(=O)c1sccc1C	none
CC1(C(=O)NS(=O)(=O)c2ccc(C#N)cc2)CCN1C(=O)C1CCCCC1 (stereo not drawn)	none (no result: OPRM1-OPRD1 ag, HTR5A inv ag, MOR-DOR inv ag, HTR5A ag)
O=C(/C=C/c1ccccc1)c1ccc2c(c1)OCCCCO2	none
C#CCOC(=O)CCCC(=O)Nc1ccccc1OC	HTR2A ag 18.2 | MOR ag counter inactive | HTR2A ag conf inactive
CCCOc1nc2c(c(=O)n(C)c(=O)n2C)n1Cc1cccc2ccccc12	none
C[C@H]1CN([C@@H](C)CO)S(=O)(=O)c2ccc(C#CC3(O)CCCC3)cc2O[C@@H]1CN(C)C(=O)Cc1cccnc1	none (no result: OPRM1-OPRD1 ag, HTR5A inv ag, MOR-DOR inv ag, HTR5A ag)
Cc1c(NC(=O)CN2C(=O)c3ccc([N+](=O)[O-])cc3C2=O)c(=O)n(-c2ccccc2)n1C	HTR2A ag 17 | MOR ag counter inactive | HTR2A ag conf inactive
COc1ccc(C(=O)N2CCN(Cc3cc(OC)ccc3OC)CC2)cc1	none
Cc1ccc(C(=O)OCC(=O)NCc2cccc(Cl)c2)cc1S(=O)(=O)N1CCCCC1	HTR2A ag 16.8 | MOR ag counter inactive | HTR2A ag conf inactive
COc1ccc(Cc2c(O)nc(SCC(C)C)[nH]c2=O)cc1	HTR2A ag 14 | MOR ag counter inactive | HTR2A ag conf inactive
BrC(/C=N/N1CCN(Cc2ccccc2)CC1)=C/c1ccccc1	HTR2A ag 23.6 | MOR ag counter inactive | HTR2A ag conf inactive

From PubChem
